Sampled rows, rich in hits. Any-hit rate of the full collection: about 4.5%.
PfHsp40 yeast: rescue of yeast from PfHsp40 toxicity, primary screen, S. cerevisiae, ATP luminescence | hit rate 0.68% among 340,000 | growth rescue, % at 12.5 µM | S. cerevisiae expressing PfHsp40, growth rescue | AID 504582, 2011; in the data active means growth rescue above about 28%, passing the limit was not always enough;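 further: yeast W303a lacking pdr1 and pdr3 grown in galactose medium; growth measured after three days at 30 °C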
FBA Mtb inh: Mtb FBA enzyme inhibitors, primary screen, biochemical, fluorescence, strain H37Rv. Fructose-bisphosphate aldolase (Mycobacterium tuberculosis (strain ATCC 25618 / H37Rv)), …. purified M. tuberculosis FBA, fluorescence read-out. inhibition, % at 1 µM. hit rate 2.3% among 360,000; in the data active means inhibition above about 27%
Target sequence (P9WQA3 whole entry, looked up): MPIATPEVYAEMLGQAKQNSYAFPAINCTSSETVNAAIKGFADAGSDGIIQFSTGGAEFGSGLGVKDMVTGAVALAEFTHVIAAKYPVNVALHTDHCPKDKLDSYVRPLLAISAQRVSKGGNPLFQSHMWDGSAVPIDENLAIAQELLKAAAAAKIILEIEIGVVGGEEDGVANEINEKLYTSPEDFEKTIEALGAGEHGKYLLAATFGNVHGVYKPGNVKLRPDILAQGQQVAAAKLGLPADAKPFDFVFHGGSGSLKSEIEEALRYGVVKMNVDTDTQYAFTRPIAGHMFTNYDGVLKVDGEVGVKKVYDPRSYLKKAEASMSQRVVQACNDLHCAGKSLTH
BJeLR lethal: MLPCN primary cell-based screen for lethality selective to Ras in HRASV12 cells. BJeLR (HRASV12) viability, CellTiter-Glo ATP luminescence, 48 h. AID 1554, 2009. inhibition, % (test concentration not listed). hit rate 0.17% among 300,000; in the data active means inhibition above about 50%
PrPC TRFRET: inhibitors of human cell surface prion protein PrPC, primary screen, cell-based, TR-FRET; TR-FRET read-out; Major prion protein (Homo sapiens), P04156; hit rate 0.43% among 370,000; inhibition, % at 13.8 µM; in the data active means inhibition above about 24%
PrP UTR inh: inhibition of PrP 5' UTR reporter expression; cell-based PrP 5' UTR mRNA reporter, plate reader; inhibition, % (concentration not given with the values); hit rate 0.35% among 340,000; AID 488862, 2010; in the data active means inhibition above about 52%
GDH-TPI inh: GDH-TPI coupling enzyme inhibitors, primary screen, artefact control for M. tuberculosis FBA inhibitor project, biochemical, absorbance, full deck | GDH-TPI coupled enzyme counterscreen, NADH absorbance | hit rate 1.2% among 360,000 | inhibition, % at 4.8 µM; in the data active means inhibition above about 30%
A number is an active result; - = inactive; . = no result given; + = active, no number.

SMILES	PfHsp40 yeast	FBA Mtb inh	BJeLR lethal	PrPC TRFRET	PrP UTR inh	GDH-TPI inh
N[C@@H]1C[C@H]1c1ccccc1	44	-	.	-	-	-
CCc1ccc(N2C(=O)CN(Cc3ccc(OC)c(OC)c3)C2=S)cc1	31	-	-	-	-	-
CC1(C)CC(=O)C=C(NNC(=O)c2ccccc2O)C1	-	-	-	-	-	40.1
O=C(NCc1ccccn1)C(=O)NCC1OCCN1S(=O)(=O)c1ccc(F)cc1 (stereo unspecified)	33	-	-	-	-	-
CC1Oc2ccccc2C=C1/C=N/Nc1ccc(C(=O)O)cc1 (stereo unspecified)	342	-	-	-	-	34
CC(=O)Nc1oc(-c2cccc3ccccc23)nc1C#N	-	164	.	-	-	-
N#CC1=C(N)Oc2cc(O)ccc2C1c1ccccc1 (stereo unspecified)	-	-	-	-	-	-
O=[N+]([O-])c1ccc(S(=O)Cc2ccccc2)c([N+](=O)[O-])c1 (stereo unspecified)	253.2	-	.	-	-	-
Cc1ccc(NC(=O)c2ccccc2NS(=O)(=O)c2ccc(Cl)s2)cc1	80	-	-	-	-	-
CCn1c(SCC(=O)Nc2oc(-c3ccccc3)c(-c3ccccc3)c2C#N)nnc1-c1ccncc1	-	-	-	-	-	32.1
COc1ccc(COc2cc(-c3cccc(OC)c3)nc3ccc(NC(C)=O)cc23)cc1	-	136	-	-	-	-
CCN(c1ccccc1)S(=O)(=O)c1cc(C(=O)Oc2ccc3c(C)cc(=O)oc3c2)ccc1C	-	+	-	-	-	-
CN(CCCC1CCCC1)C(=O)c1cc(COc2c(F)cccc2F)on1	-	-	-	-	-	-
CN(/N=C/c1ccc([N+](=O)[O-])o1)c1ccccc1	-	-	-	-	-	-
Cc1c(CC(=O)N2CCC(C(N)=O)CC2)c(=O)oc2cc3c(cc12)CCC1(CCCCC1)O3	-	+	-	-	-	-
NS(=O)(=O)OCC(Cc1ccccc1)N1C(=O)c2ccccc2C1=O (stereo unspecified)	75	-	-	-	-	-
N#Cc1cnn(-c2nc(SCc3ccccc3)nc3sc4c(c23)CCCC4)c1N	-	-	-	-	-	-
O=C1CCC[C@H]2C[C@H](NCc3cccc(I)c3)CC[C@]23CCCN13	.	.	.	-	.	.
C#CCN1CC(COCCCC)Oc2cccc(Oc3ccc(C(C)(C)C)c(C)c3)c2S1(=O)=O (stereo unspecified)	.	.	.	-	.	.
COc1ccc(C2C(C#N)=C(N)SC(N)=C2C#N)cc1OC	-	-	-	59	-	-
O=C(COC(=O)c1ccc(Cl)c(S(=O)(=O)NCc2ccccc2)c1)NCC1CCCO1 (stereo unspecified)	-	-	-	-	-	-
Cc1cc(=O)oc2cc(O)cc(OCc3ccccc3)c12	-	+	.	-	-	31
Cc1cc(N2CCOc3ccccc32)nc2ccccc12	.	.	.	-	.	.
O=C(COC(=O)c1cccc(Cl)c1)NC1CCS(=O)(=O)C1 (stereo unspecified)	-	-	.	-	-	-
CC(=C\C(=O)O)/C(=C\c1cccc2ccccc12)C(=O)O	-	-	-	-	.	31
SMILES	PfHsp40 yeast	FBA Mtb inh	BJeLR lethal	PrPC TRFRET	PrP UTR inh	GDH-TPI inh
C#CCNC(=O)C[C@H]1C[C@@]2(C(=O)OC)C(=C[C@H](COCc3ccccc3)O[C@@H]2C)N(CCCCCCCC)C1=O	.	.	.	-	.	.
COCCCNC(=O)C[C@H]1C[C@@]2(C(=O)OC)C(=C[C@H](COCc3ccccc3)O[C@@H]2C)N(Cc2ccccc2)C1=O	.	.	.	-	.	.
O=c1oc2c(CN3CCOCC3)c(O)ccc2c2c1CCC2	-	+	.	-	-	-
COc1ccc(-c2c(C#Cc3ccsc3)c3cc(-c4ccc(C(N)=O)cc4)ccc3n2C)cc1	-	-	.	-	-	-
CCn1c(SCC(=O)c2ccc(-c3ccccc3)cc2)nnc1-c1ccc(C(C)(C)C)cc1	.	.	.	-	.	.
CC1CC(C)CN(C(=O)CSc2nc(Cc3cccs3)nc3ccccc23)C1 (stereo unspecified)	-	-	-	-	-	-
COc1cc(C(=O)N/N=C/c2cc([N+](=O)[O-])cs2)cc(OC)c1OC	-	-	-	-	-	36
Cc1ccc(OCC(=O)N/N=C/C=C/c2ccco2)cc1C	-	-	-	-	-	36.6
NC(=O)NC(=O)COC(=O)c1ccc2c(c1)C(=O)N(Cc1ccccc1)C2=O	-	-	-	-	-	-
CCOc1ccc(/C=C/C(=O)N2CCOCC2)cc1OC	-	-	-	-	-	32
Cc1cc(C(=O)OCCCN(C)C2CN(Cc3cn(Cc4ccccc4C(F)(F)F)nn3)S(=O)(=O)C2)no1 (stereo unspecified)	.	.	.	-	.	.
CN(C)c1ccc(C(=O)c2ccccc2C(=O)O)c(O)c1	-	-	-	-	-	41
COc1ccc(-c2nnc(N(C)C(=O)c3ccno3)s2)cc1	-	-	-	-	-	-
COCCCNC(=O)Cc1c(C)c2cc3c(cc2oc1=O)OC(C)(C)CC3	-	191.7	-	-	-	-
COC(=O)CN(Cc1cn(Cc2ccccc2)nn1)S(=O)(=O)c1ccccc1Br	.	.	.	-	.	.
CCOC(=O)[C@]12CCCCC/C=C\1N(Cc1ccc(OC)cc1)C(=O)[C@H]2CC(=O)N1CCC(c2ccccc2)CC1	.	.	.	-	.	.
Cc1c(NC(=O)C(C)NCC2CCCO2)c(=O)n(-c2ccccc2)n1C (stereo unspecified)	-	+	-	-	-	-
COc1ccc(-n2c(COc3ccc(Cl)cc3)nnc2SCC(=O)Nc2ccc3c(c2)OCO3)cc1	.	.	.	-	.	.
Cc1cccc(NC(=S)NNC(=O)c2csc3c2CCC(C)C3)c1 (stereo unspecified)	104	-	-	-	-	-
CC1CC(=Cc2ccc([N+](=O)[O-])cc2)C(=O)O1 (stereo unspecified)	-	-	.	-	-	31
COc1ccc(C2NC(=O)c3ccccc3N2)cc1OC (stereo unspecified)	-	-	-	-	-	-
CCOC(=O)C1CCCCN1C(=O)[C@@H]1CC=C[C@@H]2CCN(c3ccccc3)C(=O)[C@@H]21 (stereo partly specified)	.	.	.	-	.	.
Cn1nc(C(=O)N2CCN(S(=O)(=O)c3ccccc3)CC2)c2ccccc2c1=O	-	107	-	-	-	-
CC1CCCN(Cc2c(O)ccc3c4c(c(=O)oc23)CCCC4)C1 (stereo unspecified)	-	.	-	-	-	-
O=C(CN(C(=O)CNS(=O)(=O)c1ccccc1)c1ccc(F)cc1)NCc1ccco1	-	-	-	-	-	-
SMILES	PfHsp40 yeast	FBA Mtb inh	BJeLR lethal	PrPC TRFRET	PrP UTR inh	GDH-TPI inh
COc1ccc2oc(C(=O)Nc3nc4ccccc4[nH]3)c(C)c2c1	-	-	-	-	-	44
COc1ccc(/C=C(\NC(=O)c2cccs2)C(=O)Nc2ccc(C)cc2)cc1OC	-	-	-	-	-	52
CC(C)c1c(C(=O)N/N=C/C=C/c2ccccc2)nnn1-c1nonc1N	-	-	-	-	-	39
CN(C)CCCNC(=O)/C(=C/c1ccc(-c2ccc([N+](=O)[O-])cc2)o1)NC(=O)c1ccccc1	-	-	-	-	-	31.4
Cc1ccc2nc(-c3ccc(NC(=O)COC(=O)c4ccc(Br)o4)cc3)sc2c1	-	-	.	-	-	-
CC(NC(=O)c1cccs1)C(S)c1ccccc1 (stereo unspecified)	-	-	-	-	-	-
COc1cc(/C=C(\C#N)C(=O)NCC2CCCO2)ccc1O (stereo unspecified)	-	-	-	-	-	-
COc1ccccc1CCC(=O)Nc1ccc2c(c1)c(=O)n(C)n2-c1cccs1	.	-	.	-	.	-
O=S(=O)(Nc1nccs1)c1ccc(NS(=O)(=O)c2c(F)cc(F)c(Cl)c2F)cc1	-	-	.	-	-	-
COc1ccc(/C=N/NC(=O)c2c(C)nc3ccc(Br)cn23)cc1OC	-	-	-	-	-	46.3

Screening results from PubChem.
